# Source: PubChem (several laboratories)
# CYP2C9 inhib: inhibitors of human CYP2C9. CYP2C9 Supersomes, luciferin-H conversion, luminescence. inhibition, % at 5 µM. hit rate 20% among 96,000. AID 777;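 active = blocking of liver enzyme CYP2C9 beyond about 50% at 5 µM, limit read from the data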
# CYP2C19 inh: inhibitors of human CYP2C19; P33261; CYP2C19 Supersomes, luciferin-H EGE luminescence, 30 min; inhibition, % at 5 µM; hit rate 21% among 96,000;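 active = CYP2C19 inhibition above a set limit at 5 µM in the primary screen, cut at about 50% in these data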;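 note: plate controls were negative control wells for no effect and 2.5 mM tranylcypromine positive control for full effect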
# hDAT+cocaine: modulates human dopamine transporter uptake under cocaine; hit rate 1.3% among 110,000; LLC-PK1 hDAT cells, [14C]-dopamine uptake with cocaine IC80; actives deviate in either direction; B-score at 10 µM;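 active = Z score or B-score, a plate-position-corrected score, falls beyond the plate's 99.7% confidence bounds, in either direction; inactive = both scores lie inside the 99.7% bounds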;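 note: scored against the spread of the other compound wells on the same plate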
# Target sequence (Q01959 whole entry, looked up): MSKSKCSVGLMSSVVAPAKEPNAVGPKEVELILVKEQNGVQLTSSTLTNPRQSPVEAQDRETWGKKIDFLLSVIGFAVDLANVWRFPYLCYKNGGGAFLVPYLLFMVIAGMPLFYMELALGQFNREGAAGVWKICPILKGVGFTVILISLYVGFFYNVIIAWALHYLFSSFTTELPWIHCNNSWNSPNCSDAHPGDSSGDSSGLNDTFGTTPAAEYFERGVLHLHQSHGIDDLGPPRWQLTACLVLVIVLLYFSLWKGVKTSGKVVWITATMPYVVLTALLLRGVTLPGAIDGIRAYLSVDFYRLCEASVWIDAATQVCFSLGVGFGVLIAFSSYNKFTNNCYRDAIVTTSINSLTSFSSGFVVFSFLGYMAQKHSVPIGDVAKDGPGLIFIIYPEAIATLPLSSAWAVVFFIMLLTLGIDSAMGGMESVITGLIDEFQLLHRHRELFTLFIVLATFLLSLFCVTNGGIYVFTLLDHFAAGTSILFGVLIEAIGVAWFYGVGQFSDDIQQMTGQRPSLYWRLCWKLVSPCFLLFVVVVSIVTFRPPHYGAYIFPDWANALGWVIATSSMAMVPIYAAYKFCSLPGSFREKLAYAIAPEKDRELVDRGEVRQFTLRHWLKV
# CYP2C19 activ: activators of human cytochrome P450 2C19; P33261; recombinant CYP2C19, luciferin-H EGE luminescence; stronger effect = higher value; 0 = fully inhibited enzyme, 1 = untreated enzyme; activation factor at 5 µM; 96,000 tested, under 10 active;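 active = activation factor of at least 2 at 5 µM in the primary screen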;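 note: 0 = wells with 2.5 mM tranylcypromine and 1 = vehicle-only wells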
# D1 allo mod: D1 dopamine receptor (human) allosteric modulation; P21728; HEK293 D1, CRE-luciferase, dopamine EC30 potentiation; actives deviate in either direction; B-score at 10 µM; hit rate 5.9% among 58,000; AID 641;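 active = luminescence count or its row- and column-corrected plate score outside the 99.7% band of the plate's sample wells, on either side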
# CYP2C9 activ: activators of human CYP2C9. activation factor at 5 µM. AID 1024. recombinant CYP2C9, luciferin-H conversion, luminescence; stronger effect = higher value; factor 1 = untreated enzyme, 0 = blocked. hit rate 1.4% among 96,000;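 active = activation factor of 2 or more for CYP2C9 at a 5 µM dose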;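 note: 0 = sulfaphenazole-blocked wells and 1 = vehicle-only wells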
# * = called active by the depositor; · = not tested or not shown. This is a sample that favours compounds with a hit; in the whole collection about 28% have one here.
SMILES,CYP2C9 inhib,CYP2C19 inh,hDAT+cocaine,CYP2C19 activ,D1 allo mod,CYP2C9 activ
CC1CC(C)CN(CCOc2ccc(Cl)cc2Cl)C1 (stereo not given),7,98*,-8.3*,0,·,0.9
NC(=O)c1sc2nc(N3CCCCC3)c3c(c2c1N)CCCC3,68*,43,1.3,0.6,1.1,0.3
O=C(Nc1ccc(S(=O)(=O)Nc2ncccn2)cc1)c1ccc(Br)s1,18,0,-1.2,1,·,0.8
O=C1CC(C(=O)O)C2(CCCC2)O1 (stereo not given),·,·,-0.76,·,·,·
O=C(CSc1ccccc1)NCc1cccnc1,28,39,·,0.6,·,0.7
O=C(NCCSc1c[nH]c2ccccc12)c1ccc(Br)o1,86*,43,-0.00089,0.6,-0.62,0.1
CCOc1cc(CNc2ccccc2SC)ccc1O,32,67*,0.48,0.3,-0.0087,0.7
O=C1c2ccccc2S(=O)(=O)c2cc(N3CCc4ccccc4C3)ccc21,·,·,0.91,·,·,·
C=CCn1c(SCc2ccc(F)cc2)nc2c1c(=O)[nH]c(=O)n2C,46,58*,-0.043,0.4,3.2,0.5
CC(=O)c1cccc(NC(=O)C2CCCN2S(=O)(=O)c2cccc3cccnc23)c1 (stereo not given),92*,56*,0.58,0.4,-0.31,0.1
COc1cc(OC)c2c(-c3ccccc3)cc(=O)oc2c1C(CC(=O)N1CCCC1)c1ccc2c(c1)OCO2 (stereo not given),·,·,2.1*,·,·,·
COc1ccccc1Cc1noc(-c2cc(Cl)ccc2OC)n1,-134,48,-1.4,0.5,-0.44,2.3*
O=C(c1cc(-c2ccc(Cl)cc2)on1)N1CCOCC1,4,7,0.88,0.9,-3.4,1
CC1CCCC(C(=O)O)N1C(=O)CCSSCCC(=O)N1C(C)CCCC1C(=O)O (stereo not given),-14,-12,0.32,1.1,·,1.1
NC(=S)Nc1ccc(Oc2ccc(NC(N)=S)cc2)cc1,12,-5,-0.71,1,·,0.9
Cn1nc(CC(=O)Nc2cccc3ncccc23)c2ccccc2c1=O,-7,-12,-0.12,1.1,-1.5,1.1
C/C(=N/OCC(=O)Nc1ccc(C)cc1C)c1cccs1,98*,93*,0.041,0.1,·,0
CC1(C)SC(=S)N(/N=C/c2ccc(O)cc2)C1N(O)C(=O)Nc1ccc([N+](=O)[O-])cc1 (stereo not given),66*,27,0.38,0.7,·,0.3
O=C(CCc1ccc(S(=O)(=O)N2CCOCC2)cc1)N1CCN(Cc2ccc3c(c2)OCO3)CC1,77*,39,·,0.6,·,0.2
O=C1C(C=Nc2ccccc2O)=C(O)c2ccccc21,16,5,-0.5,1,-5.6*,0.8
CCOc1cccc(C2C(C#N)=C(N)Oc3cc(C)oc(=O)c32)c1OCC (stereo not given),90*,21,-0.4,0.8,·,0.1
O=C(Nc1ccn(Cc2ccccc2F)n1)c1ccc(COc2cc(Cl)ccc2Cl)o1,91*,61*,0.29,0.4,·,0.1
CC1CN(C(=O)Cc2ccc(-c3ccccc3)cc2)CC(C)O1 (stereo not given),57*,58*,1.4,0.4,-0.73,0.4
Cn1c(=O)oc2cc(C(=O)c3ccccc3)ccc21,-13,20,-0.13,0.8,·,1.1
CC(=O)N1CCN(c2ccc(NCc3ccc4c(c3)OCO4)cc2)CC1,20,15,-0.033,0.8,-0.87,0.8
SMILES,CYP2C9 inhib,CYP2C19 inh,hDAT+cocaine,CYP2C19 activ,D1 allo mod,CYP2C9 activ
CCOCCCNC(=O)c1ccccc1Br,-4,0,0.63,1,-0.5,1
CC(C)NC(=O)Cn1c(SCC(=O)N2CCCCCC2)nc2ccccc21,35,12,0.62,0.9,-1.5,0.6
COc1c2c(c(C)c3c1C(=O)OC3)O[C@@]1(C)CC[C@@]3(O)C(C)(C)OC(=O)CC[C@]3(C)[C@H]1C2,·,·,0.39,·,·,·
Cc1nn(CC(=O)NNC(=S)Nc2ccccc2)c(C)c1[N+](=O)[O-],17,6,-0.5,0.9,·,0.8
Cc1ccc2[nH]c(=O)c(C(c3nnnn3C3CCCC3)N3CCCc4ccccc43)cc2c1 (stereo not given),·,·,0.15,·,·,·
Cn1nc(C(F)(F)F)c(C(=O)Nc2ccc(F)cc2F)c1Sc1ccc(C(F)(F)F)cc1,34,69*,-1,0.3,·,0.7
CC(C)n1c(CN2CCN(C)CC2)nc2c1c(=O)n(C)c(=O)n2C,·,·,·,·,-0.37,·
COC(=O)c1nnn(-c2nonc2N)c1CN1CCc2ccccc21,72*,96*,-0.61,0,0.94,0.3
Cn1nc(C(F)(F)F)cc1C(=O)NC1CCCCCC1,17,50,-0.15,0.5,·,0.8
COc1ccc(-n2c(C)cc(C(=O)CSc3nnc(-c4ccoc4C)n3C)c2C)cc1,54*,57*,2,0.4,-1.2,0.5
C=CCn1c(SCc2c(Cl)cccc2Cl)nnc1-c1cccnc1,35,54*,1.3,0.5,·,0.7
Cc1nc2sccn2c1-c1nc(-c2cc3ccccc3o2)cs1,8,20,·,0.8,·,0.9
O=C1OCc2cc(NS(=O)(=O)c3cccs3)ccc21,89*,76*,-1.3,0.2,-0.76,0.1
O=S1(=O)CCOC[C@H](Cc2ccccc2)N1Cc1ccccc1F,·,·,-0.45,·,·,·
O=C(Nc1nc2ccccc2[nH]1)C1CC(=O)N(c2ccc3c(c2)OCCO3)C1 (stereo not given),62*,59*,0.16,0.4,-0.29,0.4
COc1ccc(NC(=O)CSc2nccn2-c2ccccc2)c(OC)c1,2,95*,0.54,0,0.026,1
Cc1cc(C(C)(C)C)ccc1OCCn1ccnc1,94*,98*,0.029,0,·,0.1
COc1cccc(C2=NO[C@@H]3C(=O)N(c4ccc5c(c4)OCCO5)C(=O)[C@H]23)c1OC,13,2,0.31,1,-0.73,0.9
Cc1ccc(C(C#N)c2ccc3c(C(F)(F)F)cc(C(F)(F)F)nc3n2)cc1 (stereo not given),84*,24,-0.018,0.8,·,0.2
CC1CCN(C(=S)c2ccc3c(c2)OCO3)CC1,27,99*,0.065,0,·,0.7
Cc1cc(C(=O)CSc2nnc(N)s2)c(C)n1CCc1ccc(Cl)cc1,79*,89*,0.27,0.1,-0.5,0.2
Cc1ccc(OCC(=O)Nn2c(C)nc3ccccc3c2=O)c(C(C)C)c1,98*,4,0.39,1,·,0
CCCCNc1ccccc1C(=O)OCC(=O)Nc1ccc(S(N)(=O)=O)cc1,86*,23,0.62,0.8,·,0.1
Cc1ccc2c(c1)NC(=O)C(CC(=O)NC1CCCCC1C)O2 (stereo not given),-23,6,-0.28,0.9,0.6,1.2
CC(C)N(Cc1ccccc1)S(=O)(=O)N(C)C,23,77*,-0.27,0.2,0.84,0.8
Cc1ccc(-n2c(Cc3cccn3C)nnc2SCC(=O)Nc2cc(C)on2)cc1,5,2,-0.98,1,0.43,0.9
CCCN1C(=O)/C(=C/c2ccc(C)s2)NC1=S,·,·,0.15,·,·,·
